For one compound, activity (protection/inhibition) results are on record in PubChem BioAssay AID651871 (Sanford-Burnham Center for Chemical Genomics, 2012).

In the test the test system is HL-1. The test can be described thus: cardiomyocyte survival under oxidative or metabolic stress – cell-based, panel, H9c2 and HL-1, ATP luminescence, set 2, SAR follow-up (AID 651871).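 Note: cells exposed to stressor for 2 h before ATP readout; reference of the scale not given here.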 Particulars: H9c2/HL-1 cardiomyocytes, 2-deoxyglucose stress, with 2-deoxyglucose, run 11, at 19.8 µM (top of the series).

On to `COc1ccc2c(c1OC)C(=O)N1c3ccccc3C(=O)N(Cc3cccc(Cl)c3Cl)C21` (stereo unspecified), for which the activity (protection/inhibition) is 40%.
